# From ChEMBL document CHEMBL3433997, “St. Jude Leishmania screening dataset” (2016)
# Biological target: Glucose transporter (Leishmania mexicana) (UniProt O61059)
# Experiment: ST_JUDE_LEISH: Cytotoxicity at 2uM final concentration against transgenic Leishmania Mexicana promastigotes LmGT2 that are glucose transport deficient and complemented with the L. Mexicana glucose transporter 2. Activity is measured by DNA content using SYBR green in vitro
# Assay type: functional
row,Structure (SMILES),inhibition [%]
1,Cc1nn(-c2ccccc2)c2nc(-c3ccccc3)cc(C(=O)N3CCOCC3)c12,-2.24
2,CCOC(=O)c1ccc(N2CCN(CCCNC(=O)/C(=C/C=C/c3cc4cc(Cl)c(Cl)cc4[nH]3)OC)CC2)cc1,0.57
3,Cc1ccccc1N1CCN(c2ccc(C(=O)NC(C)C)cn2)CC1,-1.79
4,Cc1cc(NC(=O)c2ccco2)ccc1OC1CCN(Cc2ccc(F)cc2)CC1,1.98
5,CCOc1ccc(NC(=O)c2cn3nc(-c4ccc(OCC)cc4)cc3nc2C2CCNCC2)cc1,3.37
6,CCCCCCN1CCC(CNCc2cccc([N+](=O)[O-])c2)CC1,5.95
7,CCCC(=O)Nc1ccc(OCCCCN(Cc2ccccc2C(F)(F)F)c2ccc(C(F)(F)F)c(C#N)c2)cc1,5.58
8,COc1cccc(C2CCN(CCCCNC(=O)c3ccc(NC(=O)c4ccc(Cl)cc4)cc3)CC2)c1,3.37
9,Cc1nc2ccccc2c(=O)n1/N=C/c1ccccc1[N+](=O)[O-],2.65
10,CC(C)NCc1ccc(-c2cccc(NC(=O)c3ccc(C#N)cc3)c2)cc1,7.32
11,Cc1c(S(=O)(=O)Nc2ccc3nccc(N4CCN[C@H](C)C4)c3c2)sc2ccc(Cl)cc12,-2.96
12,Cc1cc(NC(=O)c2cccs2)ccc1OC1CCN(Cc2ccccc2)C1 (stereo not given),1.56
13,Cc1ccccc1C1CCN(C2CCC(NC(=O)/C=C/c3ccc4c(c3)OC(F)(F)O4)CC2)CC1 (stereo not given),2.92
14,CCN(CCNC(=O)Nc1cc(C(F)(F)F)cc(C(F)(F)F)c1)c1cccc(C)c1,5.45
15,CCCCCC(C)NC[C@@H](O)[C@H](Cc1ccccc1)NC(=O)c1cc(NCC)cc(N2CCCCS2(=O)=O)c1 (stereo not given in full),0.36
16,CN1CCC(N2CCN(CCOc3cc(NC(=O)/C=C/c4ccccc4Cl)ccc3Br)CC2)CC1,-1.82
17,CCc1c(CCNCCCCCCNCCc2ccc(OC)c(OC)c2C)ccc(OC)c1OC,12.1
18,Cc1cc(NCCCCCCNc2cc(C)nc3c(C)cccc23)c2cccc(C)c2n1,0.85
19,CC1(C)NC(N)=NC(=N)N1OCCOc1ccc2ccccc2c1,1.3
20,OC(CNc1ccnc(Nc2ccc(Cl)cc2)n1)c1ccc(C(F)(F)F)cc1 (stereo not given),2.64

row,Structure (SMILES),inhibition [%]
1,O=C(Nc1cc(Cl)ccc1O)c1cnn2c(C(F)(F)F)cc(-c3cccs3)nc12,3.63
2,COc1ccc(Cl)c(CC2c3cc(O)c(Cl)cc3CCN2C)c1 (stereo not given),-1.58
3,CCCCCCn1c2c(c(=N)c3c1CCC3)CCC2,83.1
4,O=C(Nc1ccc2c(c1)CCN2C1CCN(Cc2ccc(O)cc2)C1)c1ccco1 (stereo not given),-0.34
5,CCN(CC)CCNc1ccnc2ccc3ccccc3c12,2.97
6,CN1CCN(CC(=O)Nc2ccc(-c3ccc(-c4nc5ccccc5[nH]4)cc3)cc2)CC1,9.57
7,COc1ccc(NS(=O)(=O)c2cc(NC(=O)Cn3ccccc3=O)ccc2N2CCCCC2)cc1,-7.28
8,COc1cccc(C(O)CNc2ccnc(Nc3cccc(-c4csc(C)n4)c3)n2)c1 (stereo not given),1.05
9,CCCCC(=O)NC(c1cccs1)c1cc(Cl)c2cccnc2c1O (stereo not given),5.17
10,COc1ccc2c(NN=Cc3ccccc3F)ccnc2c1,2.7
11,Cc1cc(CNCCCCCCNCc2cccc([N+](=O)[O-])c2)ccc1O,9.64
12,N=C1N=C(N)NCN1OCc1ccc(Cl)c(Cl)c1,-0.31
13,CCN(CC)CCNC(=O)c1ccc(NC(=O)c2cc(-c3ccncc3)nc3ccccc23)cc1,-1.61
14,O=C(Oc1ccc(C2CNCCc3c2cc(OC(=O)c2ccc(O)cc2)c(OC(=O)c2ccc(O)cc2)c3Cl)cc1)c1ccc(O)cc1 (stereo not given),4.76
15,Cc1cccc2nc(-c3ccc(-c4cccc(NC(=O)c5cnccc5C(F)(F)F)c4)cc3)[nH]c12,8.19
16,CCOC(=O)C1=C(C)N=c2sc(=Cc3cc(Cl)ccc3O)c(=O)n2C1c1ccc2c(c1)OCO2 (stereo not given),1.37
17,O=C(CCCCCNC(=O)c1ccc(O)c(-c2ccc(Cl)c(Cl)c2)c1)NCc1cccc2ccccc12,3.98
18,CCOc1ccc(C=CC(=O)Nc2ccc3nc(N4CCOCC4)cc(C)c3c2)cc1OC,4.75
19,CC(C)(C)c1ccc(NC(=O)Nc2ccc(Cn3ncc(N4CCCNCC4)c(Cl)c3=O)cc2)cc1,3.41
20,CN(C)CCCc1cc(NC(=O)Nc2cccc(Cl)c2Cl)ccc1I,3.83
